{"source": "PubChem BioAssay AID720618", "about": "(Broad Institute, 2013)", "assay": "HeLa cell apoptosis via caspase 3/7 – caspase 3/7 luminescence, several timepoints, dry powder, mechanism study for HRAS target identification, late-stage follow-up (AID 720618)", "settings": "caspase-3/7 apoptosis luminescence, multiple timepoints; max activity: measured here: caspase 3/7, second timepoint, at 35 µM, stronger effect = higher value; series mostly up to 35 µM", "note": "Results filed as inconclusive are left out. The source made the active and inactive calls. The rule behind the calls is not given here.", "data": [{"molecule": "Cc1onc(C(=O)N2CCN(C(c3ccc(Cl)cc3)c3ccc(OCCOCCOCCNC(=O)OC(C)(C)C)cc3)CC2)c1[N+](=O)[O-]", "note": "(configuration not stated)", "values": [{"measurement": "max activity", "value": 35.4, "unit": "%"}, {"measurement": "outcome", "value": "inactive"}]}]}
